# Results filed as inconclusive are left out. The source made the active and inactive calls. Calls follow the shape of the dose curve; as a rule, active = well fitted cell-killing curve with a large enough effect in the repeat runs; inconclusive = weak or mixed curves, or effect the other way; inactive = flat fitted curve, though single readings scatter.
# Assay: qHTS assay to identify small molecule antagonists of the estrogen related receptor signaling pathway with the pleiotropic PPARgamma coactivator (PGC) cell viability counter screen (AID 1224822;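 also: viability read after 17.5 h compound exposure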)
# Settings: ERR/PGC reporter cell line viability counter screen; series mostly up to 46.1 µM; viability change, negative = cytotoxic: at the top concentration
# Source text: National Center for Advancing Translational Sciences [NCATS]
# NIH Chemical Genomics Center [NCGC]
# U.S. Environmental Protection Agency [EPA]
# National Institutes of Environmental Health Sciences [NIEHS]
# National Toxicology Program [NTP]
# U.S. Food and Drug Administration [FDA]
# Estrogen related receptors (ERRs), the first orphan nuclear receptors discovered, play an important role in the control of cellular energy metabolism. ERRs are required for high-energy production in response to the environmental challenges. The pleiotropic PPARgamma coactivator (PGC) is a major partner of ERR and a key regulator in energy homeostasis. Together they have been implicated in the etiology of metabolic disorders such as Type 2 diabetes and metabolic syndrome. ERR-alpha was also identified as an adverse marker for breast cancer progression; ERR-alpha-positive tumors have a poor prognosis. To screen and to identify environmental compounds that perturb the ERR and PGC/ERR signaling pathways could provide valuable information for potential therapeutic or preventive measures in the treatment of metabolic disease. To differentiate true PGC/ERR antagonists or agonist from cytotoxic substances, the assay is multiplexed with cell viability assay.
# Tox21 Assay Protocol Summary:
# The PGC/ERR cells were dispensed at 2,000 cells/5 ul/well in 1536-well white plates using a Multidrop dispenser. After the assay plates were incubated at a 37 C/5% CO2 incubator for 6 hours, 23 nL of compounds dissolved in DMSO, positive and negative controls or DMSO only was transferred to the assay plate by a pin tool. The plates were incubated at 37 C for 17.5 hours. 1 ul/well of CellTiter-Fluor reagent was added into the assay plates using a Flying Reagent Dispenser. After 30 min incubation at 37 C/5% CO2, the fluorescence intensity in the plates was measured using a ViewLux plate reader.
# % is scaled to controls: 0 for no effect and ±100 for the full control effect.
row,SMILES,"viability change, negative = cytotoxic"
1,NCCS,6.21% (inactive)
2,NC(CO)C(=O)NNCc1ccc(O)c(O)c1O (stereo not drawn),3.99% (inactive)
3,COc1ccc(C2CNC(=O)C2)cc1OC1CCCC1 (stereo not drawn),8.65% (inactive)
4,Cc1cccc(C)c1OCC(C)N (stereo not drawn),17.3% (inactive)
5,CCN(CC)CC(=O)Nc1c(C)cccc1C,0.669% (inactive)
6,Cc1cc(C(C)(C)C)c(O)c(C)c1CC1=NCCN1,4.79% (inactive)
7,CCN1CCc2nc(N)oc2CC1,3% (inactive)
8,CCOC(=O)c1ncn2c1CN(C)C(=O)c1cc(F)ccc1-2,7.15% (inactive)
9,FC(F)(F)c1ccccc1-n1ccnc1,3.13% (inactive)
10,CNS(=O)(=O)CCc1ccc2[nH]cc(C3CCN(C)CC3)c2c1,4.97% (inactive)
11,CN(CCOc1ccc(NS(C)(=O)=O)cc1)CCc1ccc(NS(C)(=O)=O)cc1,11.4% (inactive)
12,Nc1nnc(-c2cccc(Cl)c2Cl)c(N)n1,12.3% (inactive)
13,CCCCNc1ccc(C(=O)OCCN(C)C)cc1,-2.23% (inactive)
14,CC(C)NCC(O)COc1cccc2[nH]ccc12 (stereo not drawn),-2.73% (inactive)
15,N[C@@H](COP(=O)(O)O)C(=O)O,9.83% (inactive)
16,CC(C)NCC(O)COc1ccc(COCCOC(C)C)cc1 (stereo not drawn),12.1% (inactive)
17,CC(=O)CCCCn1c(=O)c2c(ncn2C)n(C)c1=O,-4.18% (inactive)
18,O=C(NCCN1CCOCC1)c1ccc(Cl)cc1,5.99% (inactive)
19,CN1CCN(CC(=O)N2c3ccccc3C(=O)Nc3cccnc32)CC1,9.34% (inactive)
20,C[C@@H](O)[C@H]1C(=O)N2C(C(=O)O)=C(SCCN=CN)C[C@H]12,0.997% (inactive)
21,O=C(CCNNC(=O)c1ccncc1)NCc1ccccc1,2.31% (inactive)
22,CCCN1C[C@H](CSC)C[C@@H]2c3cccc4[nH]cc(c34)C[C@H]21,0.12% (inactive)
23,COC(=O)[C@@H]1[C@H]2C[C@H]3c4[nH]c5ccccc5c4CCN3C[C@@H]2CC[C@@H]1O,9.1% (inactive)

# Source: PubChem BioAssay (Tox21)
